Assay results from PubChem BioAssay AID651612 (The Scripps Research Institute Molecular Screening Center, 2012).
Among all 2,200 compounds or so, about 1,500 (68%) were called active. So high a share suggests a set chosen from earlier hits. These entries were drawn from the full list. A number with no mark means an inactive call. Rule as the data show it: active = inhibition above about 23%; inactive = the rest.

target: Perilipin-5 (Homo sapiens) + 1-acylglycerol-3-phosphate O-acyltransferase ABHD5 (Homo sapiens) (UniProt Q00G26+Q8WTS1); assay: ABHD5-PLIN5 interaction inhibitors, confirmation, biochemical, luminescence (AID 651612); conditions: at 4 µM, active compounds read high;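 also: 0% = DMSO vehicle wells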
Sequence (Q00G26 whole entry, looked up): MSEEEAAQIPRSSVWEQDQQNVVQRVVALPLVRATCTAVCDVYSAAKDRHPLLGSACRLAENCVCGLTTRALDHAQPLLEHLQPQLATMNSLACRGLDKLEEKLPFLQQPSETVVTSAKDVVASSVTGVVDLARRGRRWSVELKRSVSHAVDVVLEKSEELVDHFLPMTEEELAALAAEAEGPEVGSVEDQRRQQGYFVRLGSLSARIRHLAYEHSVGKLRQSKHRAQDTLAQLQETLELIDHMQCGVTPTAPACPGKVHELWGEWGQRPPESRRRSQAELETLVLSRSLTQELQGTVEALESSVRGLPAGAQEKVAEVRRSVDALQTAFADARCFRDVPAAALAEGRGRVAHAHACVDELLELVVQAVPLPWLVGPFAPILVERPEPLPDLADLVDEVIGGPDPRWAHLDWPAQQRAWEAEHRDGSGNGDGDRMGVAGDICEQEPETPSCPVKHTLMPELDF
Sequence (Q8WTS1 whole entry, looked up): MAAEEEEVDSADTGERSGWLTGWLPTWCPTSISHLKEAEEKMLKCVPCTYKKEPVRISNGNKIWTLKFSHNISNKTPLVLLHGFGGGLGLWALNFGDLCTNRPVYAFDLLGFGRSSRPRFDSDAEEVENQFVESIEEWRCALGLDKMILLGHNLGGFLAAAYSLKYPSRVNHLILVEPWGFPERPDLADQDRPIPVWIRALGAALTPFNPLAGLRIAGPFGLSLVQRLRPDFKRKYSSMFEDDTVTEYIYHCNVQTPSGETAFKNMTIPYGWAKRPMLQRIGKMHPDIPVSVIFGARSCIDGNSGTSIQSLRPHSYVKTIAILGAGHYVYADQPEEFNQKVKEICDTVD

SMILES | inhibition
COc1ccc(CN2C(=O)NC(=O)/C(=C\c3ccc(OC)c(OC)c3OC)C2=O)cc1 | 36.5% (active)
Cc1cccc(N2C(=O)NC(=O)/C(=C\c3cnn(-c4ccccc4)c3)C2=O)c1 | 66.4% (active)
CCOC(=O)[C@]12Cc3ccccc3[C@H]1N(C1CCCCC1)C(=O)c1cc(OC)ccc12 | 23.3% (active)
CCc1nnc(NS(=O)(=O)c2ccc(N=Cc3c(O)n(-c4ccccc4)c(=O)[nH]c3=O)cc2)s1 | 7.03%
CN(C)CC1Oc2ccccc2OC1(O)c1ccccc1 (stereo not given) | 77.6% (active)
